Values without a mark were called inactive. Inconclusive results are not listed. Calls of active or inactive are those of the source. Unless noted, calls follow the shape of the dose curve; as a rule, active = well fitted curve in either direction with a large enough effect (not every such curve was filed as active); inconclusive = small, poorly fitted or top-dose-only effect, or another doubt; inactive = flat fitted curve, though single readings scatter.
Key:
[1] = biological target: Lysosomal acid glucosylceramidase (Homo sapiens) (UniProt P04062); assay: Glucocerebrosidase-p2 (AID 348; in the data active = potency below about 10 µM; also: potency is read from the fitted curve at half-maximal effect); conditions: purified GBA, blue fluorogenic substrate, 40 min
Outline: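 Compounds titrated from 0.6 nM upwards against 0.2 nM enzyme in pH 5.9 citric acid/KH2PO4, taurocholate, tween-20; blue fluorogenic substrate 80 uM, 40 min room temperature, stopped and read Ex 365/Em 440 for AC50.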

[2] = AP1 Signaling Pathway (AID 357); conditions: ME-180 AP-1-bla reporter, EGF-induced, beta-lactamase ratio, 5 h; at 7.69 µM (top of the series) unless noted;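 also: ME-180 reporter cells stimulated with EGF at its EC50 level; % is scaled to controls: 0 for no effect and ±100 for the full control effect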
Outline: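 First, ME-180 AP-1-bla cells were cultured overnight at 37 °C in low-serum Opti-MEM. Next, titrated compounds with EC50 EGF were incubated 5 hours. Finally, CCF4 was added for 2.5 hours and the 460/530 nm ratio recorded.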

[3] = biological target: Cytochrome P450 1A2 (Homo sapiens) (UniProt P05177); assay: p450-cyp1a2 (AID 410; calls by dose curve; also: potency is read from the fitted curve at half-maximal effect;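 as to activity change, negative = inhibition: -100% = full effect of reference inhibitor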); conditions: recombinant CYP1A2, luciferin-ME demethylation, luminescence; series mostly up to 11.4 µM
Outline: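 20nM CYP1A2 with 100uM Luciferin-ME (at Km) in 100mM KPO4; compound preincubated 10 min, NADPH regeneration added, 60 min at room temperature. Luciferin quantified by luminescence after detection reagent; normalized to 57 uM furafylline.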

[4] = NFAT Signaling Pathway (AID 444); conditions: Jurkat NFAT-bla M1, carbachol, beta-lactamase ratio, 5 h; at 7.69 µM (top of the series) unless noted;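 also: carbachol stimulus at about its EC50 of 1 µM final; % is scaled to controls: 0 for no effect and ±100 for the full control effect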
Outline: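 Jurkat cells with NFAT-driven β-lactamase reporter and co-expressed M1 receptor, stimulated with carbachol (final 1 uM, ~EC50), compound titration, 5 h at 37 °C. CCF4 loaded 1 h at RT; 460/530 nm ratio gave %activity and AC50.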

[5] = biological target: Glucocorticoid receptor (Homo sapiens) (UniProt P04150); assay: GR-GFP Redistribution (AID 450;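 active = compounds whose dose series gives a full or clear partial fitted curve of increased nuclear translocation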; also: potency is read from the fitted curve at half-maximal effect); conditions: U2OS GR-GFP nuclear translocation, laser cytometry, 2 h
[6] = biological target: Glucocorticoid receptor (Homo sapiens) (UniProt P04150); assay: GR-EFC Redistribution (AID 451; calls by dose curve; also: potency is read from the fitted curve at half-maximal effect); conditions: CHO-K1 GR-EFC translocation, beta-gal luminescence, 2 h
Outline: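 CHO-K1 cells expressing nuclear EA and GR-ED fragments of b-gal; compounds titrated up to 46 uM final, 2 h at 37 C. GR nuclear translocation read as complemented b-gal luminescence after 1 h RT detection.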

[7] = biological target: Mitogen-activated protein kinase 10 (Mus musculus) (UniProt Q61831); assay: JNK3 AlphaScreen Assay (AID 530); conditions: JNK3 lysate, c-Jun phosphorylation; series mostly up to 11.4 µM;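 also: kinase came from lysate of stimulated human HepG2 cells; signal reports phosphorylation of biotinylated GST-cJun 1-79 at Ser73 with 10 µM ATP; % is scaled to controls: 0 for no effect and ±100 for the full control effect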
Outline: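 Pre-activated (IL-1β/TNFα) JNK3 in HepG2 lysates phosphorylates biotin-GST-cJun(1-79), 10 uM ATP; anti-phospho-cJun(Ser73) AlphaScreen read at room temperature, pH 7.6 Tris buffer. Compounds pre-incubated 15 min as titrations.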

[8] = biological target: 3',5'-cyclic-AMP phosphodiesterase 4B (Homo sapiens) (UniProt Q07343); assay: qHTS Assay for Inhibitors of PDE-IV (AID 607; active = well fitted activation curve with a large enough effect in the main read-out, with a control signal flat, not every such curve was filed as active; also: % of control where 0% means no effect); conditions: HEK293 ACTOne CNG channel cells, membrane potential fluorescence; series mostly up to 22.9 µM
Outline: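 The readout is membrane depolarisation from a cAMP-sensing CNG channel, detected with a potential dye at ex 535/em 590. Cells were HEK293-derived (endogenous PDE-IV) at 1000 cells/well, titrated up to 22.9 uM final.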

[9] = biological target: Cytochrome P450 2C9 (Homo sapiens) (UniProt P11712); assay: qHTS Assay for Inhibitors and Substrates of Cytochrome P450 2C9 (AID 883; active = well fitted curve in the direction sought with a large enough effect; an effect the other way counts as inactive or inconclusive; also: potency is read from the fitted curve at half-maximal effect; nearly all actives have a fitted effect of over 60% in size); conditions: recombinant CYP2C9, luciferin-H luminescence, 60 min; series mostly up to 11.4 µM
Outline: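 Human CYP2C9 (10nM) with Luciferin-H at 100uM (its KM) in 25mM KPO4; compound preincubated 10 min at 37C, then NADPH regeneration for 60 min at 37C. Luciferin read by luminescence after detection reagent; normalized to 57uM sulphaphenazole as full inhibition.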

[10] = biological target: Cytochrome P450 3A4 (Homo sapiens) (UniProt P08684); assay: qHTS Assay for Inhibitors and Substrates of Cytochrome P450 3A4 (AID 884; active = well fitted curve in the direction sought with a large enough effect; an effect the other way counts as inactive or inconclusive; also: potency is read from the fitted curve at half-maximal effect; nearly all actives have a fitted effect of over 50% in size); conditions: recombinant CYP3A4, Luciferin-PPXE luminescence; series mostly up to 57.1 µM
Outline: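 20 nM human CYP3A4 with 25 uM Luciferin-PPXE (at KM) in 200 mM KPO4, preincubated 10 min with compound; NADPH regeneration started a 60 min RT reaction. Luciferin detected by luminescence, normalized to 57 uM ketoconazole as full inhibition.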

[11] = biological target: Cytochrome P450 3A4 (Homo sapiens) (UniProt P08684); assay: qHTS Assay for Activators of Cytochrome P450 3A4 (AID 885; active = well fitted curve in the direction sought with a large enough effect; an effect the other way counts as inactive or inconclusive; also: nearly all actives have a fitted effect of over 65% in size); conditions: recombinant CYP3A4, Luciferin-PPXE luminescence, 60 min; series mostly up to 11.4 µM
Outline: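 Steps: enzyme/substrate mix dispensed; compound added, 10 min RT; NADPH regeneration solution added, 60 min RT; luciferin detection buffer stops reaction; 20 min later luminescence measured.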

[12] = biological target: Cytochrome P450 2D6 (Homo sapiens) (UniProt P10635); assay: qHTS Assay for Inhibitors and Substrates of Cytochrome P450 2D6 (AID 891; active = well fitted curve in the direction sought with a large enough effect; an effect the other way counts as inactive or inconclusive; also: potency is read from the fitted curve at half-maximal effect; nearly all actives have a fitted effect of over 60% in size); conditions: recombinant CYP2D6, luciferin-ME EGE luminescence; series mostly up to 11.4 µM
Outline: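 Human CYP2D6 (5 nM) with 30 uM Luciferin-ME EGE (at Km) in 100 mM KPO4, compound preincubated 10 min, then NADPH regeneration system for 60 min at room temperature. Luciferin read by luminescence; normalized to 1.43 uM quinidine.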

[13] = Stat Signaling Pathway (AID 446); conditions: ME-180 SIE beta-lactamase reporter, IL-6 stimulated, 5 h; at 7.69 µM (top of the series) unless noted;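 also: ME-180 cervical cancer cells given 40 pM IL-6 alongside compound; SIE-controlled beta-lactamase reporter measured as 460/530 nm FRET emission ratio; % is scaled to controls: 0 for no effect and ±100 for the full control effect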
Outline: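 Screening format detects activators and inhibitors alike: ME-180 SIE-bla cells stimulated at 40 pM IL-6 for 5 hrs with compound, then dual-emission beta-lactamase read at 405 nm excitation.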

Glucocorticoid receptor (Homo sapiens), sequence (P04150 whole entry, looked up, the tested form may be a part): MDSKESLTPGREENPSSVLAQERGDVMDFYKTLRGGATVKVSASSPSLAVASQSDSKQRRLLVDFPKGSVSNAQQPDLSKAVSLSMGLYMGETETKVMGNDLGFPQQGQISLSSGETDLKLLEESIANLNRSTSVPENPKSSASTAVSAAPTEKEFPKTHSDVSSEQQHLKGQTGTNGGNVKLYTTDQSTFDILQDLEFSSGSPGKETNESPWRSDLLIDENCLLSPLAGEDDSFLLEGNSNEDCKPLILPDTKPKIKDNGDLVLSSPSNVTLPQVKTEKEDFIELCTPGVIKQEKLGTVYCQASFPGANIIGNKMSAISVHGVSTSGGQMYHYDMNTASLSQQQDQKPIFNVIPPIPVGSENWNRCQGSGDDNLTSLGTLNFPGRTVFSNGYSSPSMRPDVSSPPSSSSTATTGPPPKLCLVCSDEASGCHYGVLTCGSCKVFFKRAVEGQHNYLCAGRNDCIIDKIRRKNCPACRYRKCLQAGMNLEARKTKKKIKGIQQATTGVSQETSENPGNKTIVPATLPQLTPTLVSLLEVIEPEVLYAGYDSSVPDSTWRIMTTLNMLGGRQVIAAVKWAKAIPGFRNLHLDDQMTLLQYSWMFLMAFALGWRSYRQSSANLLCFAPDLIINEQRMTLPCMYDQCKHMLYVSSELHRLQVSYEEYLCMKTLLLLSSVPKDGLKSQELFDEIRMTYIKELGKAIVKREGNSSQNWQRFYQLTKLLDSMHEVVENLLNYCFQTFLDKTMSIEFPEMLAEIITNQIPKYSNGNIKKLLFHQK
Cytochrome P450 1A2 (Homo sapiens), sequence (P05177 whole entry, looked up): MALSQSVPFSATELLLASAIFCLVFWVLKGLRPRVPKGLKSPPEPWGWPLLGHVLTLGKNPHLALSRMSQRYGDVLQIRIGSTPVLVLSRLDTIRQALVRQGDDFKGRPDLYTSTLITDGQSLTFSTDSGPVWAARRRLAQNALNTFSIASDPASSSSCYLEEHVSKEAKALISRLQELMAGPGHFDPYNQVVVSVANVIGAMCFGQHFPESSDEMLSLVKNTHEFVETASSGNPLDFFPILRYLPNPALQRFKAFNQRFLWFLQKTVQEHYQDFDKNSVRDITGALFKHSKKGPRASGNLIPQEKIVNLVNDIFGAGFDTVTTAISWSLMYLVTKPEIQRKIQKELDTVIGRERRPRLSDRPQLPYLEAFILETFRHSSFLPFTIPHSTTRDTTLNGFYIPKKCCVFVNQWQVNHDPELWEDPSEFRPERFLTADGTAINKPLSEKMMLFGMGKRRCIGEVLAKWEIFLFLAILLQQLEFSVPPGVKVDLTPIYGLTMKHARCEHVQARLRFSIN
Lysosomal acid glucosylceramidase (Homo sapiens), sequence (P04062 whole entry, looked up): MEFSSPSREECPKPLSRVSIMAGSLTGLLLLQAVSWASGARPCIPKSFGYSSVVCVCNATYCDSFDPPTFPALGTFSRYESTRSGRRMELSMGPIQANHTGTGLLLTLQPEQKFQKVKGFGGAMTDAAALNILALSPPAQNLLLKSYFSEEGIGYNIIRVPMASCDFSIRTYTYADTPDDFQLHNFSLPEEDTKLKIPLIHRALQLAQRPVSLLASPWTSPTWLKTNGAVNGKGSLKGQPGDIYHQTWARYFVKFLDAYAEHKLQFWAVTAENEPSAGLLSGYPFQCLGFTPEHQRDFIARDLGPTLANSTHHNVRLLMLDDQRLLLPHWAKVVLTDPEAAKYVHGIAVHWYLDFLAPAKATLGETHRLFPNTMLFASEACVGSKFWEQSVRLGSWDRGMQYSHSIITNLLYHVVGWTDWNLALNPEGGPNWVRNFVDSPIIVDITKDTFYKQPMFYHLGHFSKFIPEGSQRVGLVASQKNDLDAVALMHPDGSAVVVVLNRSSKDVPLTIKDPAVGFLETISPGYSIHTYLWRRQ
3',5'-cyclic-AMP phosphodiesterase 4B (Homo sapiens), sequence (Q07343 whole entry, looked up): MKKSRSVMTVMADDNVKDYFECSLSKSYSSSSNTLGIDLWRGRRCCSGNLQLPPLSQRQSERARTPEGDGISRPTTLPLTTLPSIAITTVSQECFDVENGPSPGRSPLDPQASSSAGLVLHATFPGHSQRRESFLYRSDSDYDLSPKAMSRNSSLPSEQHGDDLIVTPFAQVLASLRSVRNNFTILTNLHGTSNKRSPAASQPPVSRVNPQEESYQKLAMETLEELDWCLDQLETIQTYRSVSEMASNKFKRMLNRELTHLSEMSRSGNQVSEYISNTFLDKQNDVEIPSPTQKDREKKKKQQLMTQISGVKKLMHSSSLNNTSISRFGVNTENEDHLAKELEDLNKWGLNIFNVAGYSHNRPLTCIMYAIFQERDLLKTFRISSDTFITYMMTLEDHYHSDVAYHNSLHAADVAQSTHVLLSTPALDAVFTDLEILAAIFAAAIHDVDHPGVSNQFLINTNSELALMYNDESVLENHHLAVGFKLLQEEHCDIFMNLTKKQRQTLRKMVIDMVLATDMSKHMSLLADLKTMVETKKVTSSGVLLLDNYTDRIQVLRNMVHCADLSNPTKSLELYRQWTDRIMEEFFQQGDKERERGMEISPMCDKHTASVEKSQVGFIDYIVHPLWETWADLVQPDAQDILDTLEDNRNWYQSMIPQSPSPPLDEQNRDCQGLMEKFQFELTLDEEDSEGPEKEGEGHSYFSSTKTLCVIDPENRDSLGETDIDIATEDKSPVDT
Cytochrome P450 3A4 (Homo sapiens), sequence (P08684 whole entry, looked up): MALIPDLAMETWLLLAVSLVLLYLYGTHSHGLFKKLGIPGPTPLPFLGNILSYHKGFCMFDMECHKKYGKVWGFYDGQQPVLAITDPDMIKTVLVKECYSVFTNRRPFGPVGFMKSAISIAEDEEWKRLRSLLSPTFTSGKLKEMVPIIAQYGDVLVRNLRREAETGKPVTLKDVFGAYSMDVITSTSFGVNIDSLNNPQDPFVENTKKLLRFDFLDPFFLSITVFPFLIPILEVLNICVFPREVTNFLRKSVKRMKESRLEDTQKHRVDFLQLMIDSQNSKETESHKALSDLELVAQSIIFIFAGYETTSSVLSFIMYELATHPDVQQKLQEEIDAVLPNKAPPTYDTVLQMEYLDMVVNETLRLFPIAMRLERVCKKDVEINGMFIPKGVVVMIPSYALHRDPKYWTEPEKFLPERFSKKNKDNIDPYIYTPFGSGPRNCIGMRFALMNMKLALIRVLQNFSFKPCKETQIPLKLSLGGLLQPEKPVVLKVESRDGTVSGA
Cytochrome P450 2C9 (Homo sapiens), sequence (P11712 whole entry, looked up): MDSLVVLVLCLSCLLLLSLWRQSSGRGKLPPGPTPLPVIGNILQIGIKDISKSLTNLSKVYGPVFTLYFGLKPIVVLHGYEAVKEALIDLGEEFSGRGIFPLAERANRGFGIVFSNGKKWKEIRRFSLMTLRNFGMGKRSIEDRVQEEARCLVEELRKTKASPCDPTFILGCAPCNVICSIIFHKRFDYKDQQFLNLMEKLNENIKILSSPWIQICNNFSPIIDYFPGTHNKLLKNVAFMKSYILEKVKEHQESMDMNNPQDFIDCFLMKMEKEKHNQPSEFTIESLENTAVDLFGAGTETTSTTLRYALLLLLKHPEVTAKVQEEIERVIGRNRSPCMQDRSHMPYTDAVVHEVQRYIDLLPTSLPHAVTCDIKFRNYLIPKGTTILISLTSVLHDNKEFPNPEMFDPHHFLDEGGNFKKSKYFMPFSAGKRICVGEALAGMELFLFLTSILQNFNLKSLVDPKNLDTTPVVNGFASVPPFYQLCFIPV
Cytochrome P450 2D6 (Homo sapiens), sequence (P10635 whole entry, looked up): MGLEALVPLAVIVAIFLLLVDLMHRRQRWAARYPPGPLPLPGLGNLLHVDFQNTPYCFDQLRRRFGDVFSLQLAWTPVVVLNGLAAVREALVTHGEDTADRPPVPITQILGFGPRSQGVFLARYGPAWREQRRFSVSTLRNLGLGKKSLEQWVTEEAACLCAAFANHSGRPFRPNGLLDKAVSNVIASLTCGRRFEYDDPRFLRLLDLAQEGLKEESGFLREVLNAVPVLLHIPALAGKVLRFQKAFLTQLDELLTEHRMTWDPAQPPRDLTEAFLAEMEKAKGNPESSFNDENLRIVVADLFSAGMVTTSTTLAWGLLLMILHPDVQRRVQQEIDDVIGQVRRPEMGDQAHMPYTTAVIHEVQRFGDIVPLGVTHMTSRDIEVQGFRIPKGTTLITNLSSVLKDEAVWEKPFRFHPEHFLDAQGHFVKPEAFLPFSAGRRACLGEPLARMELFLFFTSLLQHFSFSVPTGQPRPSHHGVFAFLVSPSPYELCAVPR

SMILES	Potency [1]	activity change, negative = inhibition [2]	Potency [3]	activity change, negative = inhibition [4]	Potency [5]	Potency [6]	Potency [7]	Potency [8]	Potency [9]	Potency [10]	Potency [11]	Potency [12]	activity change, negative = inhibition [3]	activity, negative = inhibition [13]
Cc1c2cnccc2c(C)c2c1c1ccccc1n2CCOC(=O)c1ccccc1	> 11.4 µM	2.26%	0.0794 µM (active)	-4.41%	> 46 µM	> 9.22 µM	inactive	inactive	3.16 µM (active)	0.631 µM (active)	inactive	3.16 µM (active)		
c1c[nH]c(CN2CCOCC2)n1	> 11.4 µM	6.52%	inactive	6.99%	> 46 µM	> 9.22 µM	inactive	inactive						
O=C(O)CCc1c2ccc(=O)c(O)c-2oc2c(O)c(O)ccc12	> 11.4 µM	3.21%		17.3%	> 46 µM	> 9.22 µM	inactive	inactive					-4% [at 2.29 µM]	
c1ccc([C@H](c2cccc3c2ccc2ccccc23)[C@H](c2ccccc2)c2cccc3c2ccc2ccccc23)cc1	> 11.4 µM	15.9%	inactive	-0.573%	> 46 µM	> 9.22 µM	inactive	inactive						
Oc1ccc(Cn2c(-c3ccc(O)cc3)nc3ccccc32)cc1	> 11.4 µM	0.507%	inactive	20.6%	> 46 µM	> 9.22 µM	inactive	inactive						
CC(=O)[C@]1(O)CC[C@@H]2[C@H]3C[C@@H](C)C4=CC(=O)CC[C@@]4(C)[C@H]3[C@@H](O)C[C@]21C	> 11.4 µM	-0.0488%		16.8%	< 2.95e-05 µM (active)	0.0236 µM (active)	inactive	inactive					-2% [at 2.29 µM]	
CC1=NN(c2ccc(S(=O)(=O)O)cc2)C(=O)/C1=C\c1ccc(Cl)cc1	> 11.4 µM	3.84%		7.84%			inactive	inactive					-8.9% [at 2.29 µM]	-1.78%
CCC(=O)OCN1C(=O)C=CC1=O	> 11.4 µM	-2.18%	3.16 µM (active)	-27.8%	> 46 µM	> 9.22 µM	inactive	inactive						
NC(N)=NC(N)=Nc1ccc(S(N)(=O)=O)cc1	> 11.4 µM	3.63%	inactive	3.86%	> 46 µM	> 9.22 µM	inactive	inactive						
CCOC(=O)Nc1nc(-c2ccccc2)c(C)s1	> 11.4 µM	-8.11%	0.2 µM (active)	-9.95%	> 46 µM	> 9.22 µM	inactive	inactive						
c1ccc(NCCSc2nc3ccccc3s2)cc1	> 11.4 µM	2.9%	0.501 µM (active)	-14.1%	> 46 µM	> 9.22 µM	inactive	inactive						
O=C(O)CSc1nc2ccccc2[nH]1	> 11.4 µM	3.97%	inactive	-2.37%	> 46 µM	> 9.22 µM	inactive	inactive						
O=C(O)[C@@H](O)[C@@H](O)[C@@H](O)[C@@H](O)c1nc2ccccc2s1	> 11.4 µM	11.6%	3.98 µM (active)	-1.53%	> 46 µM	> 9.22 µM	inactive	inactive						
Oc1ccccc1CNCc1ccccc1O	> 11.4 µM	-4.9%	inactive	-12.2%	> 46 µM	> 9.22 µM	inactive	inactive						
